Source: PubChem (National Center for Advancing Translational Sciences (NCATS))
Sampled rows, rich in hits. Any-hit rate of the full collection: about 12%.
Pf growth 48h = P. falciparum growth inhibition at 48 hours (one generation); P. falciparum luciferase growth in erythrocytes, 48 h; hit rate 5.9% among 310,000; Potency, µM (top dose mostly 28.7 µM), usual class: inhibitors; AID 504832
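Luciferase-expressing parasites in RBCs, 2% Hct / 0.1% parasitemia final; RPMI 1640 + 0.5% Albumax; 37 C, 5% CO2, one generation; luminescence read-out, lower signal = inhibition.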
AmpC inh detg = blocks E. coli AmpC beta-lactamase in detergent assay; P00811; AmpC hydrolysis of nitrocefin, absorbance 480 nm, 0.01% Triton; Potency, µM (top dose mostly 114 µM), usual class: inhibitors; hit rate 0.041% among 370,000; AID 485294; also: nearly all actives have a fitted effect of over 25% in size
Target sequence (P00811 whole entry, looked up): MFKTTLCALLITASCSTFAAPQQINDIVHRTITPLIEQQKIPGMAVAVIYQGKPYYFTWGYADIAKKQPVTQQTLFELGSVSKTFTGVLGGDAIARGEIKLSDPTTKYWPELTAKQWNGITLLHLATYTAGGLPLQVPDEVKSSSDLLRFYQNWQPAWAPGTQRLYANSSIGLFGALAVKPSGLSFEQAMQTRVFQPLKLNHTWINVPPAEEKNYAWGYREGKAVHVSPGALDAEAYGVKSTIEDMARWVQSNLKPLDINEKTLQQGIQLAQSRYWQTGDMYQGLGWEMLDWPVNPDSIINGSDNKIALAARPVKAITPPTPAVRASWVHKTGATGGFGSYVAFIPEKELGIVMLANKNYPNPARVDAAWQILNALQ
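20 mM phosphate pH 7.0 + 0.01% (detergent screen) or 0.0001% Triton X-100; 5.3 nM AmpC reagent; cpd preinc 15 min RT; nitrocefin (800 uM stock) to start; A480 q20 s × 4 min; Activity was normalised to no-enzyme and no-compound control wells.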
Pf growth 96h = P. falciparum growth inhibition at 96 hours; P. falciparum luciferase reporter growth, 96 h; Potency, µM (titrated, usually from 28.7 µM), most hits filed as inhibitors; hit rate 6.9% among 320,000
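P. falciparum expressing integrated firefly luciferase, in erythrocytes at 2% hematocrit, 0.05% parasitemia, incubated with compounds 96 h at 37 C, 5% CO2. Growth inhibition read as loss of luminescence; two-generation exposure targets delayed-death apicoplast inhibitors.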
SARS PLpro yeast = SARS-CoV PLP inhibition in yeast; hit rate 0.19% among 330,000; S. cerevisiae expressing SARS-CoV PLpro, growth rescue; AID 485353; Potency, µM (series often up to 32.9 µM), usual class: activators; calls by dose curve; also: nearly all actives have a fitted effect of over 55% in size
AmpC inh no detg = AmpC beta-lactamase inhibition without detergent | AmpC nitrocefin hydrolysis, absorbance 480 nm, 0.0001% Triton | AID 485341 | hit rate 0.52% among 330,000 | Potency, µM (titrated, usually from 57.1 µM), most hits filed as inhibitors | P00811; also: nearly all actives have a fitted effect of over 20% in size
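AmpC (5.3 nM in the dispensed reagent) in 20 mM phosphate pH 7.0 with 0.01% (detergent screen) or 0.0001% Triton X-100 was preincubated with compounds for 15 min at room temperature. Nitrocefin was then added from an 800 uM solution, and hydrolysis was followed at 480 nm.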
Sm TGR block = inhibitors of Schistosoma mansoni thioredoxin glutathione reductase; Potency, µM (highest dose often 114 µM), actives largely listed as inhibitors; Q962Y6; purified TGR, DTNB reduction, TNB absorbance 405 nm; AID 485364; hit rate 3% among 360,000; also: nearly all actives have a fitted effect of over 60% in size
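TGR 20 nM + NADPH 100 uM (dispensed conc.), cpd preinc 15 min RT; start with NADPH (500 uM addition) then DTNB (15 mM addition). Kinetic TNB absorbance, 405 nm filter. Four-parameter Hill fit across titration.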
Hits are given with their value; – = inactive; ? = inconclusive; · = no result given; [ ] = remark or other dose. Unless noted, calls follow the shape of the dose curve; as a rule, active = well fitted curve in the direction sought with a large enough effect; inconclusive = small, poorly fitted or top-dose-only effect, or another doubt; inactive = no such curve, though single readings can be large; an effect the other way counts as inactive or inconclusive.

SMILES | Pf growth 48h | AmpC inh detg | Pf growth 96h | SARS PLpro yeast | AmpC inh no detg | Sm TGR block
COc1ccccc1N1CCN(c2ncnc3c2nnn3C)CC1 | · | – | · | · | · | –
Cn1ccc2cc(-c3csc(N4CCC(C(N)=O)CC4)n3)ccc21 | ? | – | ? | – | – | –
O=C(Nc1ccc(OC(F)(F)F)cc1)c1cccc(-n2cnnn2)c1 | ? | – | 10µM | – | – | –
Cc1ccc2oc3c(c(=O)c2c1)C(c1cccc(O)c1)N(CCCN1CCOCC1)C3=O (stereo unspecified) | · | – | · | · | · | –
Cc1ccc(NC(=S)NC2CC3CCCC(C2)N3Cc2cccs2)cc1 (stereo unspecified) | ? | – | – | – | – | –
CSc1cccc(NC(=O)C2CCN(S(=O)(=O)c3ccc4c(c3)CCCN4C(=O)C3CCC3)CC2)c1 | · | – | · | · | · | –
CC(C)CCn1nnc2sc(-c3ccccc3)cc2c1=O | · | – | · | · | · | –
Cc1cccc(NC(=S)Nc2cccc3ccccc23)c1 | 10µM | – | ? | – | – | –
Cc1ccc(S(=O)(=O)n2nc(C)c(S(=O)(=O)N3CCC(C)CC3)c2C)cc1 | · | – | · | · | · | ?
CCN(CC)CCNC(=O)c1cc2c(-c3cccc(OC)c3)nn(C)c2s1 | 1.5µM | – | ? | – | – | –
OCCCCCN=c1cc(-c2ccccc2)oc2ccc(Cl)cc12 | ? | ? | 13µM | – | – | –
O=C1NC(=Nc2ccc3ccccc3c2)S/C1=C/c1ccco1 | – | – | –[5.75 µM] | – | 31.6µM | 28.2µM
CCOC(=O)c1ccc(NC(=O)c2cn3c4c(ccc(Cl)c4c2=O)OC(C)C3)cc1 (stereo unspecified) | · | – | · | · | · | –
O=C1C=C(O)C(n2cncn2)C(c2ccc(F)cc2)C1 (stereo unspecified) | – | – | – | – | – | –
CC(=C1C(=O)c2ccccc2C1=O)N1CCN(Cc2ccccc2)CC1 | – | ? | ? | – | – | 40µM
COc1ccc2nc(N3CCCC3)c(C#N)cc2c1 | · | ? | 8.28µM | – | – | –
CCCCOC(=O)Cn1nnc2sc(-c3ccccc3)cc2c1=O | · | – | · | · | · | –
COc1cccc(Cn2ccn(-c3ccc(F)cc3)c(=O)c2=O)c1 | · | – | · | · | · | –
CCOc1ccc(CCNC(=O)COC(=O)c2nn(C)c(=O)c3ccccc23)cc1OCC | 2.9µM | – | – | – | – | –
CC(=O)c1ccc(/C=C/c2nc3ccccc3n2C)o1 | – | – | – | – | – | 3.55µM
Fc1ccc(-c2nc3ccccn3c2NCc2ccc3c(c2)OCO3)cc1 | 8.3µM | – | – | – | – | –
CC[C@]12c3[nH]c4cc(-c5ccco5)ccc4c3CCN1C(=O)[C@@H](CC(=O)NCCN1CCOCC1)C[C@@H]2C(=O)N1CCN(C(=O)C2CC2)CC1 | · | · | · | – | – | ·
O=C(/C=C/c1ccc2ccccc2n1)c1cc(Br)ccc1O | ? | – | ? | – | – | 32µM
CCN1C(c2ccccc2)C(C)C(=O)C(C)C1c1ccccc1 (stereo unspecified) | 12µM | – | 9.3µM | – | – | –
COC(=O)c1c(NC(=O)CN2CCN(c3ccccc3OC)CC2)c2c(C)cccc2n1C | · | – | – | – | – | –[11.4 µM]
SMILES | Pf growth 48h | AmpC inh detg | Pf growth 96h | SARS PLpro yeast | AmpC inh no detg | Sm TGR block
O=C(Nc1ccc(Cl)c(C(F)(F)F)c1)C(Cc1ccccc1)NS(=O)(=O)c1ccc(Br)s1 (stereo unspecified) | · | – | · | · | · | –
CC(=O)N1CCc2cc(Br)cc(S(=O)(=O)N3CCN(c4cccc(C(F)(F)F)c4)CC3)c21 | · | – | · | · | · | –
CC1CCc2onc(C(=O)N3CCN(c4ccc(Cl)cc4)CC3)c2C1 (stereo unspecified) | · | – | · | · | · | –
Cc1ccc(C)c(NC(=O)C2CCN(S(=O)(=O)c3ccc4c(c3)NC(=O)CO4)CC2)c1 | – | – | – | – | – | –
CCOC(=O)c1cc2c(C)n(-c3ccc(N(C)C)cc3)c(C)c2cc(C(=O)OCC)c1=O | ? | – | 3.29µM | – | – | –
Cc1c(NC(=O)c2nn(CC(C)C)c(=O)c3ccccc23)c(=O)n(-c2ccccc2)n1C | – | – | ? | – | – | –
CCCOC(=O)c1ccc(Nc2cc(C)nc3ncnn23)cc1 | 8.3µM | ? | – | – | – | –
COc1cccc(CNC(=O)c2ccc(C)c(NC3=NC4CS(=O)(=O)CC4S3)c2)c1 (stereo unspecified) | – | – | – | – | – | –
CCN(CC)C(=O)[C@H]1CC(CC(=O)NCc2ccco2)C(=O)N2CCc3c([nH]c4ccc(OC)cc34)[C@]12C (stereo partly specified) | · | · | · | – | – | ·
O=C(CCSc1ccccc1)Nc1ccc(S(=O)(=O)N2CCOCC2)cc1 | · | – | – | – | – | –
CCOc1ccc(/C=C/C(=O)N(CC)CC(=O)Nc2ccc3c(c2)OCCO3)cc1OC | ? | ? | ? | – | – | –
c1ccc(OCCOc2cccc3cccnc23)cc1 | – | – | 10µM | – | – | –
COc1cc(OC)c(NS(=O)(=O)c2c(C)nc3sc(C)cn3c2=O)cc1Cl | · | – | · | · | · | –
Cc1ccc2oc(-c3cccc(NC(=O)C4CCCO4)c3)nc2c1 (stereo unspecified) | – | – | 10µM | – | – | –
O=c1c2ccccc2[nH]c(=S)n1-c1ccc2c(c1)OCO2 | 11.7µM | – | – | – | – | –
CC1=C(C(=O)Nc2cc(C(=O)N3CCN(c4cccc(C)c4C)CC3)ccc2C)SCCO1 | – | – | 10µM | – | – | –
COc1cccc(N2C(=O)NC(=O)/C(=C/c3ccc4c(c3)Cc3ccccc3-4)C2=O)c1 | – | – | – | – | – | ?
CCC1c2ccc(C)n2CCN1C(=O)Nc1cc(Cl)ccc1OC (stereo unspecified) | – | – | ? | – | – | –
Cc1ccc(-n2c(C)cc(/C=N/NC(=O)CN(c3ccc(C)cc3C)S(C)(=O)=O)c2C)cc1 | 12µM | ? | ? | – | – | –
O=C(O)C1CSC(c2coc3ccccc3c2=O)N1 (stereo unspecified) | – | ? | ? | – | – | 2.5µM
NC(=O)C(Cc1ccccc1)NS(=O)(=O)c1ccc(N2CCCC2=O)cc1 (stereo unspecified) | – | – | 9.28µM | – | – | –
O=C(OCCN1C(=O)c2ccccc2C1=O)c1cc2ccccc2o1 | – | – | –[5.75 µM] | – | – | –
Cc1ccc(C2SCC(=O)N2Cc2cn3ccsc3n2)o1 (stereo unspecified) | – | – | 15µM | – | – | ?
O=C(Nc1ccc2oc(=O)ccc2c1)c1ccc(-c2ccccc2[N+](=O)[O-])o1 | – | – | – | – | – | ?
COc1ccc(-n2c(=O)c3c(c4cc(OC)ccc4n3C)n(Cc3cc(C)ccc3C)c2=O)cc1 | · | – | · | · | · | –
